Results published in ChEMBL document CHEMBL3988442, “University of Dundee, Small-Polar-MMV Screening Library” (2021).
For some of these results: Measured potencies and affinities stand elsewhere.

Columns and labels:
Parameters in all cases: scale not given: direction of the effect not stated beside the values
[1] = biological target: Protein translocase subunit SecA (Escherichia coli (strain K12)) (UniProt P10408); test: Assay to Identify E. coli SecA ATPase Inhibitors; format: functional; conditions: 30 µM
Protein translocase subunit SecA (Escherichia coli (strain K12)), sequence (P10408 whole entry): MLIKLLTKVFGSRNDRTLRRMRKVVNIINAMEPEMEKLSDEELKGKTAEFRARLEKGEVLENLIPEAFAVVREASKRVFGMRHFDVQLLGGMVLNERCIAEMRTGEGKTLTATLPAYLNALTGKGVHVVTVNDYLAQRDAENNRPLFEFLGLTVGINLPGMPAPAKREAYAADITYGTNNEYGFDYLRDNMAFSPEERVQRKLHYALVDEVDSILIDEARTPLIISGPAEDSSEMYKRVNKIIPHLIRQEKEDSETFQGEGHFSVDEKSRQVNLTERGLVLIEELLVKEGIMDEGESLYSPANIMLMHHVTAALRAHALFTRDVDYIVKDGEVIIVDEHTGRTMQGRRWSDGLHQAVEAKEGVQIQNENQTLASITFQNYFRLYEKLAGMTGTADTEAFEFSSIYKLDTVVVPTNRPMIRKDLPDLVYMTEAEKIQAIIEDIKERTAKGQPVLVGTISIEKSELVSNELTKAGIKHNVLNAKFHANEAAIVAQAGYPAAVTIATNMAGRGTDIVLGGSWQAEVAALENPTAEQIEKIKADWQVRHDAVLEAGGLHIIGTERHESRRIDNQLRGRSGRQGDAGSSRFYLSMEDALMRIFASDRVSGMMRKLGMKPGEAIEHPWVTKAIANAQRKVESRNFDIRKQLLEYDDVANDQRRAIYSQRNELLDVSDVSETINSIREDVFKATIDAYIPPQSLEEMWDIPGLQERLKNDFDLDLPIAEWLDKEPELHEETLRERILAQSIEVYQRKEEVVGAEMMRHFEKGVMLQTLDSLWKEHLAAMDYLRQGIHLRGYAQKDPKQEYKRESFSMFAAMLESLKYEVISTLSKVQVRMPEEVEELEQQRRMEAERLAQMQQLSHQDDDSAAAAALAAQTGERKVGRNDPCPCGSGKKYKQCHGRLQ

[2] = biological target: T1, Ubiquitin-activating enzyme e1, putative (Leishmania donovani (strain BPK282A1)) (UniProt E9BSI1); test: Leishmania donovani Ubiquitin Activating Enzyme (LdE1); format: functional; conditions: 30 µM
T1 sequence (whole entry): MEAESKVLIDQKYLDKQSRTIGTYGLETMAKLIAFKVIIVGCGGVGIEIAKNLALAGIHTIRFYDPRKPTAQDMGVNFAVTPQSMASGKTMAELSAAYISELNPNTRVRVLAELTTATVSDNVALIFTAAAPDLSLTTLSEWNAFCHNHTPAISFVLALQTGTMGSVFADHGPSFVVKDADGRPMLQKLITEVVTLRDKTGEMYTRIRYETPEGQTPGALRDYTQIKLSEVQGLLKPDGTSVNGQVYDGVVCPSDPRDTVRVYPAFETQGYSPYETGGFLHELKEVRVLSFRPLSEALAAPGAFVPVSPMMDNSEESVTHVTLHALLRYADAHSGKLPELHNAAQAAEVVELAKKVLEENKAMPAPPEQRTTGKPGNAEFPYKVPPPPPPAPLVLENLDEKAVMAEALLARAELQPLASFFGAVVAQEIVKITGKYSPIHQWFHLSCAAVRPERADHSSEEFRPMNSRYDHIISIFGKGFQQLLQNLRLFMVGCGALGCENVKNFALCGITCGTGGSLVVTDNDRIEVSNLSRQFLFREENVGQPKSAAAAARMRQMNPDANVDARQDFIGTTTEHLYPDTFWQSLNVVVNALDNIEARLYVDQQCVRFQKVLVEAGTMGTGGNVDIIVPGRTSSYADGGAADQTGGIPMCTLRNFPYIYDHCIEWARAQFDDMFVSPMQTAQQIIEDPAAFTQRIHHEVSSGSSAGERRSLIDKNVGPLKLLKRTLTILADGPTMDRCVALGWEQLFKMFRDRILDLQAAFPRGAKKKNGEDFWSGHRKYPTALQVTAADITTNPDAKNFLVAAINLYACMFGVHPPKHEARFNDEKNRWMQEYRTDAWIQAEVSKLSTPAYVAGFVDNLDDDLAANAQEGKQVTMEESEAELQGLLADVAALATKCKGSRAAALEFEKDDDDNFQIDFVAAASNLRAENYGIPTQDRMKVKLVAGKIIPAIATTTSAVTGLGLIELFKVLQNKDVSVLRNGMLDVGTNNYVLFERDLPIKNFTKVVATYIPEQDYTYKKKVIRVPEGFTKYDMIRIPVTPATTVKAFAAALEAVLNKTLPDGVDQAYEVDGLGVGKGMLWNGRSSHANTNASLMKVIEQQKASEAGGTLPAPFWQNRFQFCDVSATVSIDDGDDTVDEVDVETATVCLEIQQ

[3] = biological target: AMP-activated protein kinase, AMPK (Homo sapiens) (UniProt P54646+O43741+P54619+Q9UGJ0+Q9Y478+Q13131+Q9UGI9); test: AMP-dependent Kinase enzyme assay. An in vitro enzyme assay that detects ADP turnover that is directly proportional to AMPK activity. This uses naive AMPK that is activated during the assay with MK-8722; format: functional; conditions: 30 µM
[4] = biological target: Sialic acid-binding Ig-like lectin 9 (Homo sapiens) (UniProt Q9Y336); test: Hs-Siglec9 ALPHAscreen SOP 20170721; conditions: 10 µM
Sialic acid-binding Ig-like lectin 9 (Homo sapiens), sequence (Q9Y336 whole entry): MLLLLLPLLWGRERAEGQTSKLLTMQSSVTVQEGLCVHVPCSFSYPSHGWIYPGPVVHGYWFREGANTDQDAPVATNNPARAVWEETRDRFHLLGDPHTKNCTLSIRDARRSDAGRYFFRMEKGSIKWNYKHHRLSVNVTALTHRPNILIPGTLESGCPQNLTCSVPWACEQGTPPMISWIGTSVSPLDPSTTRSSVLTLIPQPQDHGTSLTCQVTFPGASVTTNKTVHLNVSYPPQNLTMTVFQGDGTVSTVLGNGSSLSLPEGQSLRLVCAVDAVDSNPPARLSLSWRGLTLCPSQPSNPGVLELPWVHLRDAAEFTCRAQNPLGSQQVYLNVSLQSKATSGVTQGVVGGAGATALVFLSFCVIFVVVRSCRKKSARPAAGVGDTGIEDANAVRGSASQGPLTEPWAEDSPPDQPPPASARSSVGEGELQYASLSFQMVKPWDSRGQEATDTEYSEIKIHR

Trypanosoma cruzi = test: Trypanosoma cruzi phosphomannomutase and mannose-1-phosphate guanylyltransferase assay; format: functional; conditions: 10 µM
[5] = biological target: T2, Arginase-2, mitochondrial (Homo sapiens) (UniProt P78540); test: in vitro enzyme assay to detect the production of urea directly proportional to the activity of Arginase II; format: functional; conditions: 33.3 µM; further: in the data most compounds retested in dose-response had high values
T2 sequence (whole entry): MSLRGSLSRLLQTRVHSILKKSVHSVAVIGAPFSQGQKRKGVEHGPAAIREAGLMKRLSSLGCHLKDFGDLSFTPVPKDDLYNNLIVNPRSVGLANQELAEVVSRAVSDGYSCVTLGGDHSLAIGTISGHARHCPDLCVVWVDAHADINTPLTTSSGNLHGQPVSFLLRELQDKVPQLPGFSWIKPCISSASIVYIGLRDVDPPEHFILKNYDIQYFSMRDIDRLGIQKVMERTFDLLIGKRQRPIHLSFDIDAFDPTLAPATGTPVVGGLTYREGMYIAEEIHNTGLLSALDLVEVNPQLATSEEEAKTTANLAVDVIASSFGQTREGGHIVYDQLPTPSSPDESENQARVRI

[6] = biological target: T3, Proteasome subunit beta (Trypanosoma cruzi) (UniProt O96673); test: Trypanosoma cruzi proteasome chymotrypsin-like activity (TcProtChymo) assay.; further: in the data most compounds retested in dose-response had high values; format: functional; conditions: 9.37 µM
T3 sequence (whole entry): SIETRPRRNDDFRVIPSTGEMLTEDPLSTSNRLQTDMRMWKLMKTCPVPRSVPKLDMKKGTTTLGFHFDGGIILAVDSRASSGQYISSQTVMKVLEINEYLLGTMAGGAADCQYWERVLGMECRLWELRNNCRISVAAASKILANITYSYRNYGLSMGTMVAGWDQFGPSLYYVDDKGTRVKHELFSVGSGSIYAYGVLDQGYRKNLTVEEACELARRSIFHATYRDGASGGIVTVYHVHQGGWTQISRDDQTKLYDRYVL

Homo sapiens = species on record: Homo sapiens; test: To identify inhibition of the IFN signalling (Jak-Stat) pathway via expression of an eGFP reporter gene under the control of an IFN-stimulated response element (ISRE) containing MxA promoter.; format: functional; conditions: 30 µM
[7] = biological target: T4, Tyrosyl-tRNA synthetase, putative (Trypanosoma cruzi (strain CL Brener)) (UniProt Q4DSP6); test: Trypanosoma cruzi tyrosyl tRNA synthetase (TcYRS) _High Tyrosine SOP; format: functional; conditions: 30 µM; further: in the data most compounds retested in dose-response had high values
T4 sequence (whole entry): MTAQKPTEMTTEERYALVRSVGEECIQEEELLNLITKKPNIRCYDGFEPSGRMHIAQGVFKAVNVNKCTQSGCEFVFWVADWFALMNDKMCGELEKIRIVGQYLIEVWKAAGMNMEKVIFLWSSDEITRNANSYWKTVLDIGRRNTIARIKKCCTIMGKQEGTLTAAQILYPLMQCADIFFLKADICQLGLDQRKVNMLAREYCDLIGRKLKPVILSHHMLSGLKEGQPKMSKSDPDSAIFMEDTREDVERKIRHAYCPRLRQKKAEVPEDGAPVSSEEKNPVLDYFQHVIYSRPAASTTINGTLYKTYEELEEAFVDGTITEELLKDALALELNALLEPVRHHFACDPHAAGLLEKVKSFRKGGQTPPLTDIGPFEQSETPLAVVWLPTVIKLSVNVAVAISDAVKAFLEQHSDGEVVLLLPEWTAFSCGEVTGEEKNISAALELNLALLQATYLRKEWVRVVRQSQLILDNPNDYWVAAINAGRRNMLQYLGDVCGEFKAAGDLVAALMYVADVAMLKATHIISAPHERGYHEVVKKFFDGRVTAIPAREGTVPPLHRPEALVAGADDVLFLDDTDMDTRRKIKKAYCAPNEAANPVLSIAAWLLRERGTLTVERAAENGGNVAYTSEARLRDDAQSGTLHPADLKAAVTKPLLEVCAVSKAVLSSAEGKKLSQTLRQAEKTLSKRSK

[8] = biological target: T4, Tyrosyl-tRNA synthetase, putative (Trypanosoma cruzi (strain CL Brener)); test: Trypanosoma cruzi tyrosyl tRNA synthetase (TcYRS) SOP; format: functional; conditions: 30 µM
[9] = biological target: Chromo domain-containing protein 1 (Saccharomyces cerevisiae (strain ATCC 204508 / S288c) (Baker's yeast)) (UniProt P32657); test: ScCHD-1 Enzyme Inhibition Assay; format: functional; conditions: 30 µM; further: in the data most compounds retested in dose-response had high values
Chromo domain-containing protein 1 (Saccharomyces cerevisiae (strain ATCC 204508 / S288c) (Baker's yeast)), sequence (P32657 whole entry, the tested form may be a part): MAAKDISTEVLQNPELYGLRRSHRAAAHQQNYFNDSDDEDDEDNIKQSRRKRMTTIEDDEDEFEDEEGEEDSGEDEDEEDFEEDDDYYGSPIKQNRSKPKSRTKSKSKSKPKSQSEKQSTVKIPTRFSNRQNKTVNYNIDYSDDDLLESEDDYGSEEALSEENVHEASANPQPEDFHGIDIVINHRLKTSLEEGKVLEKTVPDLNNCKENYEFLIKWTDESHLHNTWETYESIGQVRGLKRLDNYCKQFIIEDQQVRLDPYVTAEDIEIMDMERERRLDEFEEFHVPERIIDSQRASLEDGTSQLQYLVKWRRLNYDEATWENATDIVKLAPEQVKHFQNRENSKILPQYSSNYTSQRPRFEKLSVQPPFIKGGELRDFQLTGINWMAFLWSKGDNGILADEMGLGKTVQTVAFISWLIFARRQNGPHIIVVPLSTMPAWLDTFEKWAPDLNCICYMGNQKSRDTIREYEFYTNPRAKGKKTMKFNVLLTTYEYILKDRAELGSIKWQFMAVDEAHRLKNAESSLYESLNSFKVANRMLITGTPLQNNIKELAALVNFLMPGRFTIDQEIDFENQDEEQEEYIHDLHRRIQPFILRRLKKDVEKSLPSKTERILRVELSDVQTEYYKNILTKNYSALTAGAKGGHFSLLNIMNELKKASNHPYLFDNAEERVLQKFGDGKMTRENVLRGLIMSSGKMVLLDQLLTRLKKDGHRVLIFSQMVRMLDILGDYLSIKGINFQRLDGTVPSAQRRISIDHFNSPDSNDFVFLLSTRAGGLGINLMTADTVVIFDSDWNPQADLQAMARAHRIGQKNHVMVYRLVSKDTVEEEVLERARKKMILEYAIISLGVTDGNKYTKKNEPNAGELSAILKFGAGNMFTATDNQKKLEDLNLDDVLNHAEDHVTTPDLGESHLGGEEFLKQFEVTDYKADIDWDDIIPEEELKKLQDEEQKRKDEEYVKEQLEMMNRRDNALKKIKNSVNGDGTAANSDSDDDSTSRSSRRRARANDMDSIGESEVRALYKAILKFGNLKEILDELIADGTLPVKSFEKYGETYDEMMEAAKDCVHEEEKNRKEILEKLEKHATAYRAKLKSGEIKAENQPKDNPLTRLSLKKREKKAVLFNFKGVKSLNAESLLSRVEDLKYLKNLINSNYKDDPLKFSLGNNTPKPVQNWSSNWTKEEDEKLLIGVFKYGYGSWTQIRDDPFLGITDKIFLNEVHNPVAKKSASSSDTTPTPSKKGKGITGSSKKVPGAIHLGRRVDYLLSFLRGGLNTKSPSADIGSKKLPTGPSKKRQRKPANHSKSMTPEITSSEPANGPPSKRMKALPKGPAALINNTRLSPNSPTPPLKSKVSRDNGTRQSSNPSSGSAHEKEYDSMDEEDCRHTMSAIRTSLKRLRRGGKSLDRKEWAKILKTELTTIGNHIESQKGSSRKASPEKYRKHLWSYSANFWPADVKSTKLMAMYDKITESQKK

Row | SMILES | Percent Effect [1] [%] | Percent Effect [2] [%] | Percent Effect [3] [%] | Percent Effect [4] [%] | Percent Effect (Trypanosoma cruzi) [%] | Percent Effect [5] [%] | Percent Effect [6] [%] | Percent Effect (Homo sapiens) [%] | Percent Effect [7] [%] | Percent Effect [8] [%] | Percent Effect [9] [%]
1 | Cc1nnc(C(C)N2CCN(Cc3ccc(C#N)cc3)CC2)o1 (stereo not drawn) | -3.48 | 8.11 | -6.14 | 9.9 | -8.77 | 27.7 | -5.22 | 5.6 | 0.493 | 3.7 | 0.608
2 | COc1cccc([C@@H]2CN(C(=O)c3ccc(C)cc3O)C[C@H]2C(=O)O)c1 | -3.46 | 21.6 | -1.7 | 25.8 | 4.59 | 40.9 | 15.9 | 1.8 | 3.23 | 18.5 | -5.84
3 | COc1ccc(CNC(=O)CNc2cc3c(cc2Cl)OCCCO3)cc1 | -3.73 | -2.7 | 2.47 | -4.48 | -2.25 | 0.744 | 3.35 | 11.5 | 1.07 | 1.24 | -1.22
4 | CCCC(C)CN1CCC(n2cc(C3CCCC3)nn2)CC1 (stereo not drawn) | -5.89 | 13.3 | -5.31 | 18.9 | 9.45 | 10.4 | 9.07 | 7.54 | 6.01 | 11.1 | -4.05
5 | Cc1nn(C)c2cnn(C(C)C(=O)NCc3cccnc3)c12 (stereo not drawn) | -0.721 | 20 | -1.87 | 5 | 1.18 | -1.58 | 12.8 | 17.9 | 5.29 | 17.9 | -9.71
6 | CCOCCN1CCN(Cc2nnc(C3CC3)o2)CC1CC (stereo not drawn) | -2.67 | 11 | -18 | 17.7 | 8.03 | 18.6 | 1.95 | 2.56 | 2.15 | 7.5 | -5.28
7 | COc1c(C)cnc(CN2CCC(N(C)C(C)C(N)=O)CC2)c1C (stereo not drawn) | -2.36 | 13 | 3.82 | -8.74 | -3.56 | -0.712 | 8.95 | 42.8 | 8.74 | 14.6 | -7.36
8 | COc1ccccc1CN(C)C(=O)c1cc(CN2CCC(O)CC2)on1 | -4.25 | 2.74 | 26.1 | 19.3 | 3.53 | 18.6 | 12.8 | -1.57 | 6.45 | 20 | 100
